Pf growth 48h: inhibits P. falciparum growth in the first generation, 48 h; P. falciparum luciferase growth in erythrocytes, 48 h; Potency, µM (series often up to 28.7 µM), for inactives: at the top dose activity change, negative = inhibition, usual class: inhibitors; hit rate 5.9% among 310,000; also: potency is read from the fitted curve at half-maximal effect; % is scaled to controls: 0 for no effect and ±100 for the full control effect
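A one-generation exposure of luciferase-tagged malaria parasites in RPMI 1640/Albumax erythrocyte culture, 37 C and 5% CO2. Inhibition is inferred from decreased luminescence after adding detection reagent.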
Shiga inhibitor: Shiga toxin inhibition. Vero cells, Shiga toxin protein synthesis inhibition reporter. inhibition, % at 38.7 µM. hit rate 9.2% among 290,000. AID 2315; in the data active = inhibition mostly above about 28%, no sharp cut-off; inactive = mostly below about 43%; also: 0% is about no effect
Pf growth 96h: inhibits malaria parasite growth, 96 h. hit rate 6.9% among 320,000. P. falciparum luciferase reporter growth, 96 h. AID 504834. Potency, µM (series often up to 28.7 µM), for inactives: top-dose activity change, negative = inhibition, usual class: inhibitors; also: potency is read from the fitted curve at half-maximal effect; % is scaled to controls: 0 for no effect and ±100 for the full control effect
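Infected RBCs, 2% Hct / 0.05% parasitemia final; luciferase-reporter P. falciparum; cpd 96 h, 37 C, 5% CO2; luciferase detection reagent; luminescence.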
CHX counter: counter-screen for Shiga toxin inhibitors: cycloheximide protein synthesis inhibition; cell reporter, cycloheximide protein synthesis inhibition counterscreen; max response, %; hit rate 12% among 300,000; AID 2314; in the data active = max response mostly above about 13%, no sharp cut-off; inactive = mostly below about 14%; also: read at 38.3 µM for the half of the compounds with a filed dose; 0% is about no effect
NS1 function inh: influenza NS1 inhibition; hit rate 0.4% among 270,000; Potency, µM (highest dose often 46.1 µM), without a hit: at the highest dose activity, positive = more growth; calls by dose curve; also: potency is read from the fitted curve at half-maximal effect; actives are rising curves; nearly all actives have a fitted effect of over 50% in size
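A cell-based growth assay was used: compounds that relieve NS1-induced slow growth of budding yeast raise OD600. Assay medium was yeast nitrogen base with ammonium sulphate and -URA supplement, pH 6.0, with 2% galactose.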
An asterisk follows results filed as active; u = inconclusive; x = no result given; + = active, no number. Sampled rows, rich in hits. Any-hit rate of the full collection: about 21%. Unless noted, calls follow the shape of the dose curve; as a rule, active = well fitted inhibition curve with a large enough effect; inconclusive = small, poorly fitted or top-dose-only effect, or another doubt; inactive = no such curve, though single readings can be large or run the other way.

SMILES	Pf growth 48h	Shiga inhibitor	Pf growth 96h	CHX counter	NS1 function inh
CCCC(=O)Nc1ccc(NC(=S)NC(=O)c2cccs2)cc1	-12.3%	51.1*	-2.9%	22.0	-4.7%
COc1ccc(-c2noc(-c3ccccc3C(=O)Nc3cccnc3)n2)cc1	u	26.6	-0.9%	6.0	-8.2%
COCc1cc(C)nc(OC)c1C(N)=O	-8.0%	-7.2	4.7%	0.8	x
Cc1ccc(S(=O)(=O)N2CCN(CCOc3cccc(C)c3)CC2)cc1	u	x	-29.8%	x	x
CCOCC(=O)Nc1ccc(S(=O)(=O)N2CCC(c3nc4ccccc4[nH]3)CC2)cc1	10.4µM*	x	u	x	x
CC(C)Cn1c(=O)c(-[n+]2ccccc2)c([O-])c2ccccc21	-4.3%	-8.4	13.1µM*	8.7	x
Cc1ccc(-c2noc(-c3ccoc3C)n2)cc1	156.2%	83.3*	16.3%	49.4*	3.9%
CC(C)CN1CCN=C1Nc1ccccc1	15.3%	0.9	30.7%	7.8	10.3%
Cc1[nH]c2ccc3c(ncn3CCC#N)c2c1C	-2.0%	-15.4	u	0.4	7.4%
O=C(OC(C(=O)Nc1ccc(Cl)cc1C(F)(F)F)c1ccccc1)c1c(Cl)cccc1Cl (configuration not stated)	11.7µM*	-9.2	0.0%	0.6	-6.3%
NC(=O)C1CCN(C(=O)CC2(CC(=O)O)CCCC2)CC1	20.4%	4.2	-4.1%	-7.9	-13.1%
CC(C)c1ccc(C2NC(=O)c3ccccc3O2)cc1 (configuration not stated)	16.7%	101.1*	11.0%	19.3*	-19.7%
CC(=O)c1ccc(NC(=O)CCc2nnc3ccc(N4CCC5(CC4)OCCO5)nn23)cc1	8.5%	81.8*	-14.0%	46.8*	1.8%
CCOc1ccccc1NC(=O)C1CCCN1C(=O)c1cccs1 (configuration not stated)	10.6%	x	-28.8%	x	x
C=COC(=O)/C=C/C	x	-10.2	x	-3.8	x
CC1CCN(c2nc(-c3ccco3)c3c(c2C#N)CC(C)(C)OC3)CC1	u	2.1	u	-1.4	-33.0%
O=C(CN1CCOCC1)N/N=C/c1cc2ccccc2nc1Cl	23.8%	8.6	1.47µM*	9.9	22.0%
Cc1cccc(OCC(=O)N2CCN(c3nnc(-c4ccccc4)c4ccccc34)CC2)c1	u	-3.3	u	-0.6	-12.4%
CSc1ccc(C(=O)C2CCCN(C(=O)c3nonc3C)C2)cc1 (configuration not stated)	14.7µM*	12.2	28.6%	11.3	0.0%
O=C(c1cccc(C(F)(F)F)c1)C1CCCN(C(=O)CN2CCCC2=O)C1 (configuration not stated)	28.3%	50.3	14.4%	17.3*	-2.1%
O=C(Cc1ccccc1)NC(=S)Nc1ccc(OC(F)F)cc1	0.0%	38.6*	u	17.8*	-2.9%
Clc1ccc(CN2C3=NCCN3c3ccccc32)cc1	u	-15.0	x	-3.2	1.9%
O=C(C1CC1)N1c2ccccc2Sc2ccccc21	11.7µM*	-16.3	26.2%	-1.9	-6.0%
Cn1ncc(N=Cc2ccccc2[N+](=O)[O-])c1C(N)=O	26.5%	-6.9	20.4%	0.4	5.6%
CN1C[C@@H]2C(c3ccc(C(F)(F)F)cc3)C3(c4ccc(C#N)cc4)CC2(C3)[C@H]1c1ccccc1 (some centres not stated)	11.7µM*	-6.2	11.7µM*	-4.5	-15.7%
SMILES	Pf growth 48h	Shiga inhibitor	Pf growth 96h	CHX counter	NS1 function inh
COc1ccccc1-c1nc(-c2cccc(C)c2)no1	421.4%	121.8*	u	45.8*	-11.6%
Nn1c(N2CCCCC2)nc2ccccc21	x	-8.4	u	12.2	1.3%
CCOC(=O)N1CCN(C(=O)COc2ccccc2OC)CC1	2.33µM*	4.2	x	-3.2	-3.4%
CN(C)c1ccc(/C=C2\SC(N3CCCCC3)=NC2=O)cc1	52.1%	x	4.15µM*	40.8*	-8.9%
Cc1oc(=O)c(NC(=O)c2ccc(Cl)cc2)cc1C(=O)c1ccccc1	u	132.0*	-2.3%	65.2*	-97.1%
Cc1ccc(N(CC(=O)N2CCc3ccccc32)C2=NC(=O)CS2)cc1	x	-18.4	9.28µM*	-4.9	-4.9%
CC(=O)c1cccc(NC(=O)c2cnn3ccccc23)c1	x	59.1*	u	89.3*	-21.1%
Cc1ccnc(NC(=O)c2ccc(S(=O)(=O)N3CCCCCC3)cc2)c1	24.6%	x	u	x	x
CCN(CC)CCn1c2c(c(SCC(=O)Nc3cc(OC)cc(OC)c3)nc1=O)CCC2	49.2%	x	u	x	x
CCN(c1ccccc1)S(=O)(=O)c1ccc(Cl)c(NC(=O)COC(=O)c2ccc(O)cc2)c1	u	19.7	11.7µM*	-0.5	11.7%
O=C(c1ccccc1)N1CCN(Cc2ccc3c(c2)OCO3)CC1	29.7%	0.6	13.0%	-1.9	-4.4%
CC12CN(C(=O)c3ccc([N+](=O)[O-])cc3)CC(C)(CN(C(=O)c3ccc([N+](=O)[O-])cc3)C1)C2=O	-15.4%	-15.5	7.0%	-2.0	4.0%
O=C(CCc1ccc(S(=O)(=O)NC2CCCCC2)cc1)NCc1ccccn1	29.2%	97.6*	-13.9%	44.3*	6.1%
COC(=O)C1=C(c2ccc(F)cc2F)C[C@@H]2CC[C@H]1N2C(=O)NC1Cc2ccccc2C1	-22.0%	x	u	x	x
Cn1nnnc1P(=O)(c1ccccc1)c1ccccc1	-13.0%	-12.3	10.4µM*	1.7	5.2%
O=C(COC(=O)Cc1cccc(C(F)(F)F)c1)Nc1ccc2[nH]c(=O)[nH]c2c1	11.2%	x	19.7%	x	x
Cn1ccnc1SCCNC(=O)CCc1nnc(CCCCc2ccccc2)o1	-22.8%	22.8*	u	12.3	-4.9%
COc1cc(C(=O)ON=C2C=C(C)C(=O)C(C)=C2)cc(OC)c1OC	-24.5%	-26.2	30.3%	7.8	-10.3%
O=C(/C=C/c1ccc2ccccc2n1)c1cc(Br)ccc1O	u	80.5*	u	42.8*	9.1%
O=C(NC1CCCCC1)c1cc(S(=O)(=O)N2CCOCC2)c(Cl)cc1Cl	-9.2%	-3.3	u	-1.6	-10.7%
COc1ccc(-c2nc(-c3cccc(C)c3)no2)cc1OC	402.4%	60.0*	x	25.1*	-9.0%
C/C(=N\NC(=S)Nc1ccccc1)c1c(O)n(C)c(=O)n(C)c1=O	36.1%	+	7.4%	42.3*	9.8%
CCOC(=O)[C@@H]1[C@H]2COc3cc(OC)ccc3[C@@H]2N2C(=O)N(c3ccc(C(F)(F)F)cc3)C(=O)[C@]12C	u	-3.9	11.7µM*	-1.9	10.9%
Cc1cc(N2CCN(S(=O)(=O)c3ccc4c(c3)OCCO4)CC2)n2ncnc2n1	0.0%	2.1	u	12.7	-48.0%

Screening data (PubChem BioAssay)
